# Where “and” joins values, the source holds several entries; their conditions need not be identical. Equal values may be shown once. Results filed as inconclusive are left out. Calls of active or inactive are those of the source.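 Rule for the calls: active = compounds raising survival of Huntington mutant striatal cells while barely changing normal control cells; inconclusive = compounds that make cell death worse; inactive = the rest.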
# Experiment: qHTS Multiplex Assay to Identify Dual Action Probes in a Cell Model of Huntington: Cytotoxicity in HTT Striatal Cells
# Settings: STHdhQ111/111 striatal cells, serum-free, ATP luminescence, 24 h
# Text: NIH Chemical Genomics Center [NCGC] NIH Molecular Libraries Probe Production centers Network [MLPCN] MLPCN Grant: MH084839-01A1 Assay Submitter (PI): Wei Zheng NCGC Assay Overview: Huntington's disease is a neurodegenerative disorder caused by a trinucleotide repeat expansion in Exon 1 of the Huntingtin gene. The CAG trinucleotide encodes glutamine and polyglutamine expansions cause cell death in selective areas of the brain. Huntington polyglutamine repeats have the tendency to form aggregates which are observable in later stages of the disease. The exact nature of the aggregates, whether toxic, protective, or insignificant, is unclear. A stable PC12 cell line containing a gene fusion of Exon 1 of the Huntingtin gene linked to GFP under the control of the inducible ecdysone promoter were used as the cell-based model of Huntington Disease for high throughput screening. Exon 1 of the Huntingtin gene contained an expansion of 103 polyglutamines (Q103) which, when expressed, caused cell death and distinct, bright GFP aggregates. The amount of cell death and the size and intensity of GFP aggregates increased over time and induction level. The cell death were quantified with a measurement of ATP content in the cells. A maximal 40-50% of cell death was observed when the Huntington gene was induced in this cell line. We optimized this assay in a homogeneous 1536 well format. A quantitative high throughput screen (qHTS) was conducted on the PC12 cells which were induced to express the toxic fusion construct. Small molecules which prevented cell death were identified by using a luminescent ATP quantification method (Perkin Elmer's ATPlite). This assay examines influence on cytotoxicity induced by serum deprivation in normal and Huntington striatal cells.
# Freshlay passaged STHdhQ7/7 cells and mutant STHdhQ111/111 Huntington striatal cells were plated at a density of 20,000 cells/well in complete media and allowed to recover overnight at 33C. The next day, media was replaced with serum containing media or serum free media containing the compound. After 24 hours of incubation at 33 C, cells were assayed for ATP content using the Cell Titer-GLO ATP assay from Promega (cat # G7571). ATP/Toxicity Assay in Serum Free Media (SFM) (96 well plate format) 1. Plate 20,000 cells/well and incubate the cells in complete (w/serum) media overnight 2. Remove media, wash twice with PBS and add the SFM w/ or w/o the compound 3. Incubate at 33C; cells can be incubated at 39C for a more dramatic effect 4. ATP measurements after […] treatment, per kit protocol
smiles,measurement,setting,value
Cn1nnnc1Sc1ncnc2scc(-c3ccccc3)c12,viability change,"measured here: Q7/7 cells, at 30 µM",33% and 26%
same,viability change,"measured here: Q7/7 cells, at 60 µM",21% and 15%
same,viability change,"measured here: Q111/111 cells, at 60 µM",191% and 196%
same,viability change,at 30 µM,231% (active) and 240% (active)
same,viability change,"measured here: Q7/7 cells, FBS, at 30 µM",9% and 8%
same,viability change,"measured here: Q7/7 cells, FBS, at 60 µM",7% and 5%
same,viability change,"measured here: Q111/111 cells, FBS, at 30 µM",18% and 16%
same,viability change,"measured here: Q111/111 cells, FBS, at 60 µM",9% and 8%
